# In PubChem BioAssay (NCATS):
# Unmarked numbers belong to inactive results. Records with an inconclusive call do not appear. Entries that show only a call come without a potency. Calls of active or inactive are those of the source. The call rests on the fitted dose curve; in most records, active means well fitted curve in the direction sought with a large enough effect; inconclusive means small, poorly fitted or top-dose-only effect, or another doubt; inactive means no such curve, though single readings can be large; an effect the other way counts as inactive or inconclusive.
# How the values were obtained:
# [1] = qHTS to identify inhibitors of the type 1 interferon - major histocompatibility complex class I in skeletal muscle: primary screen against the NCATS Mechanism Interrogation Plate v5.0 (MIPE) Libary (AID 1347411); further: nearly all actives have a fitted effect of over 65% in size; further: potency means the concentration at half of the fitted maximal effect
# Outline: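 Luminescence from HiBiT-tagged endogenous HLA-B*08:01 served as the MHC class I read-out. CRISPR-engineered C25cl48 human myoblasts received 4.0 ng/ml IFN-beta plus compound for 24 hrs, with an 11-point, 1:3 series topping at 46 uM final.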
# [2] = target: Protein phosphatase 1D (Homo sapiens) (UniProt O15297); test: Rhodamine-PBP qHTS Assay for Modulators of WT P53-Induced Phosphatase 1 (WIP1) (AID 1347425)
# Outline: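 The read-out is the change in Rhodamine-PBP fluorescence (f1 - f0, ex 525/em 598 nm) as Pi is released, read each minute for 11 min. Final reaction: 5 nM WIP1, 10 uM phosphopeptide VEPPL-pS-QETFS, 10 uM Rh-PBP, 50 mM Tris-HCl pH 7.5, 30 mM MgCl2. Compound was preincubated with enzyme for 1 hour at room temperature.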
# [3] = Validation qHTS assay for inhibitors of Activation Induced Cytidine Deaminase (AID): UDG Counterscreen signal (AID 1347427)
# Outline: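 Counterscreen read of UDG activity (2 U/mL, 4/3x) in the FRET deamination format with AID (1 uM, 4/3x), DJC20/DJC23 substrates (250 nM, 4x), 4 h at room temperature. NaOH stop, fluorescence at 560 ex/665 em.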
# [4] = target: Single-stranded DNA cytosine deaminase (Homo sapiens) (UniProt Q9GZX7); test: Validation qHTS assay for inhibitors of Activation Induced Cytidine Deaminase (AID): AID signal (AID 1347429)
# Outline: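 Fluorescence at 540 nm excitation and 590 nm emission reports ssDNA cytosine deamination by AID, with UDG in the same well. Compound-treated reactions ran 4 hr at room temperature with DJC20/DJC23 substrate, followed by 30 min NaOH treatment.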
# [5] = Primary qHTS for inhibitors of La Crosse Virus (LACV) - induced cell death in SH-SY5Y cells (AID 1508616);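 further: top concentration of the series differs between compounds; higher means more rescue of cells from virus-induced death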
# Outline: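 Protection against LACV-induced cell death is scored in SH-SY5Y cells exposed to compounds and virus (0.01 MOI) for 6 days. Data normalized to virus-infected DMSO wells and virus-free DMSO wells.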
# [6] = target: Calcium and integrin-binding protein 1 (Homo sapiens) (UniProt Q99828); test: Validation qHTS for Identification of Calcium Integrin Binding protein 1 (CIB1) Competitor (AID 1508618)
# Outline: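 CIB1-GST (1 uM final) incubated 15 min at room temperature with compounds (up to 114 uM), then FITC-labelled alphaIIb peptide (100 nM) added. FP read (Ex 480/Em 540) after 15 min, pH 7.4 buffer containing 5 mM CaCl2.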
# [7] = target: Calcium and integrin-binding protein 1 (Homo sapiens) (UniProt Q99828); test: Primary qHTS for Identification of Calcium Integrin Binding Protein 1 (CIB1) Competitor (AID 1508620);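 further: GST tagged CIB1 binding a fluorescein labelled alphaIIb integrin peptide tracer; top concentration of the series differs between compounds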
# Outline: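 Fluorescence polarization competition: GST-tagged CIB1 (1 uM final) preincubated with compound 15 min at room temperature, then FITC-labelled alphaIIb peptide (100 nM final) added. After 15 min at room temperature, polarization read at Ex 480/Em 540.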
# [8] = target: Protein phosphatase 1D (Homo sapiens) (UniProt O15297); test: RapidFire Mass Spectrometry qHTS Assay for Modulators of WT P53-Induced Phosphatase 1 (WIP1) (AID 1347424);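 further: amount of dephosphorylated VEPPL-S-QETFS peptide product formed by WIP1; series mostly up to about 63 µM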
# Outline: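 10 nM WIP1 preincubated with compounds 1 hr at room temperature in pH 7.5 Tris buffer with 30 mM MgCl2, 1 mM TCEP; 2 uM VEPPL-pS-QETFS phosphopeptide for 5 min, formic acid quench; dephosphorylated product quantified by RapidFire MS against labelled standard.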
# [9] = Counterscreen qHTS for small molecule stabilizers of the endoplasmic reticulum resident proteome: GLuc-NoTag assay (AID 1508627);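 further: SH-SY5Y cells given compound then 100 nM thapsigargin to empty ER calcium; series mostly up to about 76 µM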
# Outline: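 SH-SY5Y cells stably expressing constitutively secreted GLuc without SERCaMP tag, exposed to compound for 19 hr, then to 100 nM thapsigargin for 4 hr at 37C. Medium luciferase was read by coelenterazine luminescence without lysis.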
# [10] = target: Calcium and integrin-binding protein 1 (Homo sapiens) (UniProt Q99828); test: Confirmatory qHTS for Identification of Calcium Integrin Binding Protein 1 (CIB1) Competitor (AID 1508617); further: nearly all actives have a fitted effect of over 65% in size
# Outline: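 Compounds at up to 114 uM final met 1 uM GST-tagged CIB1 for 15 min at room temperature (HEPES pH 7.4, 5 mM CaCl2). FITC-labelled alphaIIb peptide, 100 nM, added; polarization read after 15 min more.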
# Sequence of Calcium and integrin-binding protein 1 (Homo sapiens) (Q99828 whole entry, looked up): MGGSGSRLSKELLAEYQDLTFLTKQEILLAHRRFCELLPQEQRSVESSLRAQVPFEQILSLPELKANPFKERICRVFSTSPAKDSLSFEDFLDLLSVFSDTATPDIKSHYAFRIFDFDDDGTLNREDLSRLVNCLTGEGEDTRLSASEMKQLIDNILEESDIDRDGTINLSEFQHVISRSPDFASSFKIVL
# Sequence of Single-stranded DNA cytosine deaminase (Homo sapiens) (Q9GZX7 whole entry, looked up): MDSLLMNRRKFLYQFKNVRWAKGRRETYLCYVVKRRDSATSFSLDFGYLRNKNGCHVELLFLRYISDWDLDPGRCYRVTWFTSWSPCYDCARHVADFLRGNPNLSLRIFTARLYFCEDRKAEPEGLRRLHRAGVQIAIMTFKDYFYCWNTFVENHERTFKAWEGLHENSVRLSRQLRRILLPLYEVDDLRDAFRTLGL
# Sequence of Protein phosphatase 1D (Homo sapiens) (O15297 whole entry, looked up): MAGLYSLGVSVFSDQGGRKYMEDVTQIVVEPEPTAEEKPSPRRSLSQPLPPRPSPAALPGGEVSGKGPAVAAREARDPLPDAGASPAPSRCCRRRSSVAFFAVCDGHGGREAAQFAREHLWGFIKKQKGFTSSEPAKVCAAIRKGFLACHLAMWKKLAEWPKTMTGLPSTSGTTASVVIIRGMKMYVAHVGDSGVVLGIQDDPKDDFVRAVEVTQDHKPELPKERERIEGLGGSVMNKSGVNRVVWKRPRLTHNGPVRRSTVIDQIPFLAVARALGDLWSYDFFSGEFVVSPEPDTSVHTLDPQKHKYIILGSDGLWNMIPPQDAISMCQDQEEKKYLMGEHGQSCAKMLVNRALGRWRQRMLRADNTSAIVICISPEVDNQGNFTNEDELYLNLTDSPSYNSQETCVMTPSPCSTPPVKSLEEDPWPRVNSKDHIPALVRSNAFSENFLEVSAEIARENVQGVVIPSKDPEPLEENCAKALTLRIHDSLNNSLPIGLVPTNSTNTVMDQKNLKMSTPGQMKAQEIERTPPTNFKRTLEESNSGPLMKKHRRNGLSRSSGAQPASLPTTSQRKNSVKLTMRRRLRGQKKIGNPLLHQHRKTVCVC
smiles,measurement,setting,value
CC(=O)O[C@]1(C(C)=O)CC[C@H]2[C@@H]3C=C(Cl)C4=CC(=O)[C@@H]5C[C@@H]5[C@]4(C)[C@H]3CC[C@@]21C,Potency,[1],inactive
same,outcome,[2],inactive
same,outcome,[3],inactive
same,Potency,[4],inactive
same,outcome,[5],inactive
same,outcome,[6],inactive
same,Potency,[7],inactive
O=C(CCN1CCN(C(=O)OCc2cc(Cl)cc(Cl)c2)CC1)c1ccc2[nH]c(=O)oc2c1,Potency,[1],inactive
same,Potency,[7],inactive
CC(=O)Oc1cc2c(s1)CCN(C(C(=O)C1CC1)c1ccccc1F)C2 (stereo not given),Potency,[1],inactive
same,outcome,[8],inactive
same,outcome,[2],inactive
same,outcome,[5],inactive
same,Potency,[7],inactive
c1ccc2c(Cc3c[nH]c4ccccc34)c[nH]c2c1,Potency,[1],inactive
same,Potency,[7],inactive
CN[C@@H](C)C(=O)N[C@H]1CN(C(=O)CC(C)C)CC[C@H]2CC[C@@H](C(=O)NC(c3ccccc3)c3ccccc3)N2C1=O,Potency,[1],inactive
same,Potency,[7],inactive
CCOC(=O)C1=C(N)Oc2ccc(Br)cc2C1C(C#N)C(=O)OCC (stereo not given),Potency,[1],inactive
same,Potency,[7],inactive
CC(C)(C)c1cc(C(=O)O)c(NC(=O)Nc2ccc3[nH]ncc3c2)s1,Potency,[1],inactive
same,Potency,[7],inactive
CCCCCN(C)CCC(O)(P(=O)(O)O)P(=O)(O)O,"activity change, negative = inhibition",[1],-11.6% [at 5.1 µM]
same,outcome,[3],inactive
same,Potency,[4],inactive
same,outcome,[5],inactive
same,Potency,[7],inactive
N#CC1(c2ccc(NC(=O)c3cccnc3NCc3ccncc3)cc2)CCCC1,Potency,[1],inactive
same,Potency,[7],inactive
COc1cccc(-c2cc(=O)c3ccccc3o2)c1N,Potency,[1],inactive
same,outcome,[3],inactive
same,Potency,[4],inactive
same,outcome,[5],inactive
same,outcome,[6],inactive
same,Potency,[7],inactive
C[N+](C)(C)CC(=O)O,Potency,[1],inactive
same,outcome,[8],inactive
same,outcome,[2],inactive
same,outcome,[5],inactive
CNC(=O)c1ccc2cc(C3(O)CCn4cncc43)ccc2c1 (stereo not given),Potency,[1],inactive
same,Potency,[7],inactive
COc1cc2ncnc(Nc3ccc(F)c(Cl)c3)c2cc1OCCCN1CCOCC1,Potency,[1],inactive
same,outcome,[8],inactive
same,outcome,[2],inactive
same,Potency,[7],inactive
same,Potency,[9],inactive
O=c1cc(N2CCOCC2)oc2c(-c3cccc4c3sc3ccccc34)cccc12,Potency,[1],inactive
same,Potency,[7],inactive
O=C(O)c1c(Cl)c(Cl)c(Cl)c(Cl)c1-c1c2cc(I)c(=O)c(I)c-2oc2c(I)c(O)c(I)cc12,Potency,[1],8.29 µM (active)
same,Potency,[10],inactive
Cc1ccc(C(C)(O)c2nc3ccccc3s2)c(C)c1 (stereo not given),Potency,[1],inactive
same,Potency,[7],inactive
N[C@H](CSC(c1ccccc1)(c1ccccc1)c1ccccc1)C(=O)O,Potency,[1],inactive
same,Potency,[7],inactive
O=C(O)c1ccc(-c2c[nH]c3ncc(-c4ccccc4)cc23)cc1C1CCCC1,Potency,[1],inactive
same,Potency,[7],inactive
CC(C)(C)COc1ccc(-n2cc(C(=O)O)cn2)cc1C#N,Potency,[1],inactive
same,Potency,[7],inactive
CCNc1cc(NC2CCC(O)CC2)nc(Nc2ccc3c(ccn3Cc3ccccc3)c2)n1 (stereo not given),Potency,[1],inactive
same,Potency,[7],inactive
COc1ccc(-c2coc3cc(O)cc(O)c3c2=O)cc1,Potency,[1],16.5 µM (active)
same,Potency,[7],inactive
O=C(O)c1cc(O)c2c(c1)C(=O)c1cccc(O)c1C2=O,Potency,[1],inactive
COc1cccc([C@@H](C)NCCCc2ccccc2Cl)c1,Potency,[1],inactive
same,Potency,[7],inactive
O=C(O)c1ccccc1C(=O)Nc1ccc(-c2ccccc2)cc1,Potency,[1],29.4 µM (active)
same,Potency,[7],inactive
Clc1ccc(CCC(Cn2ccnc2)Sc2c(Cl)cccc2Cl)cc1 (stereo not given),Potency,[1],inactive
CC(C)[C@H](CO)Nc1nc(Nc2ccc(C(=O)O)c(Cl)c2)c2ncn(C(C)C)c2n1,Potency,[1],inactive
same,Potency,[7],inactive
CC(=O)Nc1ccc([C@H](C)C(=O)Nc2ncc(C(C)C)s2)cc1,Potency,[1],5.87 µM (active)
same,Potency,[7],inactive
CC1CCC(C(=O)N(c2cc(C#CC(C)(C)C)sc2C(=O)O)C2CCC(O)CC2)CC1 (stereo not given),Potency,[1],inactive
same,Potency,[7],inactive
CS(=O)(=O)N(Cc1ccco1)CC(O)Cn1c2ccccc2c2ccccc21 (stereo not given),Potency,[1],inactive
same,Potency,[7],inactive
c1ccc2c(-c3cnn4cc(-c5ccc(N6CCNCC6)cc5)cnc34)ccnc2c1,Potency,[1],7.39 µM (active)
same,Potency,[7],inactive
c1cc(-c2sc(-c3ccncc3)c(-c3ccncc3)c2-c2ccncc2)ccn1,Potency,[1],inactive
same,Potency,[7],inactive
O=C(Nc1cc(Cl)cc2c1[nH]c1cnccc12)c1cccnc1,Potency,[1],inactive
same,Potency,[7],inactive
Cc1cnc(C(=O)O)c[n+]1[O-],Potency,[1],inactive
same,Potency,[7],inactive
Cc1ccc(C(=O)Nc2cccc(C(F)(F)F)c2)cc1Nc1nc(-c2cccnc2)nc2c1cnn2C,Potency,[1],33 µM (active)
same,Potency,[7],inactive
NC(=O)[C@@H](CCC(F)(F)F)N(Cc1ccc(-c2ncon2)cc1F)S(=O)(=O)c1ccc(Cl)cc1,Potency,[1],inactive
same,Potency,[7],inactive
O=C(NOCC(O)CO)c1cc(Br)c(F)c(F)c1Nc1ccc(I)cc1F (stereo not given),Potency,[1],inactive
same,Potency,[7],inactive
O=C(O)CCC1CCC(c2cc(F)ccc2F)(S(=O)(=O)c2ccc(Cl)cc2)CC1 (stereo not given),Potency,[1],inactive
same,Potency,[7],inactive
Nc1ncnc2c1nc(Cl)n2[C@@H]1O[C@H](CO)[C@@H](O)[C@@H]1O,Potency,[1],inactive
same,Potency,[7],inactive
O=C(O)C(O)Cc1ccc(O)c(O)c1 (stereo not given),Potency,[1],inactive
same,Potency,[7],inactive
C=C1C(=O)OC(CCCCCCCC)C1C(=O)O (stereo not given),Potency,[1],18.6 µM (active)
same,Potency,[7],inactive
N[C@@]1(C(=O)O)CS(=O)(=O)[C@H]2[C@H](C(=O)O)[C@H]21,Potency,[1],inactive
same,Potency,[7],inactive
